An excerpt weighted towards active compounds, which were near 4.7% of everything screened.
D1 antag = blocks dopamine activation of the human D1 receptor. 360,000 compounds, 3.2% hits. HEK293 TREx D1 cells, calcium flux, dopamine EC80; hits give low values. activity change, negative = inhibition, % at 10 µM. P21728. AID 504652; in the data active means activity change below about -30%; further: on the % scale 0 is the no-effect control and ±100 the full control effect
Target sequence (P21728 whole entry, looked up): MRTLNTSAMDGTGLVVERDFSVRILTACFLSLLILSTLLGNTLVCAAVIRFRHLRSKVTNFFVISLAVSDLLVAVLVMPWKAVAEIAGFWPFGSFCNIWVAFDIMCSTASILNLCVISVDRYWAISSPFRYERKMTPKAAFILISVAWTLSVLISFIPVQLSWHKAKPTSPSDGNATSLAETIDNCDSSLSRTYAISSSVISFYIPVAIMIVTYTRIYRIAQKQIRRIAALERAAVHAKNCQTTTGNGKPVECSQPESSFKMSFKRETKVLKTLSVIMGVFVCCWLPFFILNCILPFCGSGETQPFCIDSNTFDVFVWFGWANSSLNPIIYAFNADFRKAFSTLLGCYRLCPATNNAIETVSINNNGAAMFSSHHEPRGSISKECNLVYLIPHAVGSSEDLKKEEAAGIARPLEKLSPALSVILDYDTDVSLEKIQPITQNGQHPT
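Calcium flux readout: force-coupled, inducible Hek293 Trex D1 line, cells induced overnight at 30 C with tetracycline, dye-loaded 30–90 min at RT. Antagonism scored against EC80 dopamine challenge given 180 s after compound.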
D1 ag = agonists of human D1 dopamine receptor. P21728. HEK293 T-REx D1 cells, calcium flux, agonist mode. activation, % at 2 µM. 360,000 compounds, 1% hits; further: 0% is about no effect
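Tetracycline-induced HEK293 TREx D1 cells, force-coupled to calcium signalling, were dye-loaded with a no-wash calcium kit. Compound was pin-added after a 10 s baseline. Fluorescence was read kinetically at 1 cycle/s for 180 s, with calcium rises flagged as agonism.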
TRHR enhancer = allosterically enhances the human TRH receptor | AID 493056 | 360,000 compounds, 0.66% hits | enhancement, % at 2 µM | P34981 | TRHR cells, fluo-8 calcium fluorescence, EC20 TRH enhancement; in the data active means enhancement above about 30%; further: 0% is about no effect
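TRHR-expressing cells loaded with fluo-8 calcium dye were read kinetically (ex 480/em 530) during compound addition, then stimulated with an EC20 of TRH (10 nM final). Enhancement of the Gq-mediated intracellular calcium response was scored.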
TRHR ag = agonists of human TRH receptor | 360,000 compounds, 0.18% hits | activation, % at 2 µM | TRHR cells, calcium flux fluo-8, FDSS agonist mode | AID 493084; further: 0% is about no effect
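TRHR-expressing cells loaded with fluo-8 calcium dye; 23 nL library compound pin-transferred, kinetic FDSS fluorescence (Ex 480/Em 530) recorded about 180 s for agonist-induced calcium release, before a 10 nM TRH EC20 addition for potentiator mode.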
D1 potentiator = enhances dopamine response at the human D1 receptor | HEK293 TREx D1 cells, calcium flux, dopamine EC20 potentiation | AID 504651 | 360,000 compounds, 0.036% hits | potentiation, % at 10 µM; in the data active means potentiation above about 30%; further: 0% is about no effect
Starred values were filed as active, the others as inactive; / = no result shown; ! = a repeat was not active. Unless noted, no stated cut-off is given here; in the data, active means activation above about 30%; inactive means the rest.

SMILES	D1 antag	D1 ag	TRHR enhancer	TRHR ag	D1 potentiator
Cc1c(NC(=O)c2nc3ccccc3nc2N2CCCCC2)cccc1[N+](=O)[O-]	4.5	7.4	2.9	0.3	-0.3
CNCCOCC(O)CSc1ccccc1 (centres undefined)	-15.6	2.1	-0.6	0.1	-3.5
Cc1ccc2sc(N3CCN(C(=O)C4COc5ccccc5O4)CC3)nc2c1C (centres undefined)	/	2.4	4.0	-0.5	0.9
CC(=O)c1ccc(NC(=S)N2CCC(Cc3ccccc3)CC2)cc1	-35.3*	9.8	-9.3	0.3	-9.6
CCOc1ccc(/C=C/c2nc(C#N)c(N3CCN(c4ccc(OC)cc4)CC3)o2)cc1	6.2	-0.9	0.8	0.8	1.6
COc1ccc(-c2cc(C(F)(F)F)nc(SCCC(=O)Nc3ccc(F)cc3F)n2)cc1	-10.6	9.8	27.8	3.8	-5.2
O=C(CCCc1nc(-c2ccccc2)no1)Nc1cccnc1	-17.3	6.2	8.9	0.1	-9.7
CCc1ccccc1NS(=O)(=O)c1ccc2[nH]cc(C(=O)N3CCCCC3)c(=O)c2c1	2.5	-1.6	14.8	-0.9	-0.8
Cc1ccc(NC(=O)c2ccc3c(c2)C(=O)N(c2ccccc2C)C3=O)nc1	-36.0*	16.4	-0.3	0.0	/
O=C(Nc1cccc(F)c1)c1ccc2snnc2c1	-30.8*	16.3	4.8	0.5	-1.6
CC(Oc1ccccc1)C(=O)N=Nc1c(O)[nH]c2ccc(Br)cc12 (centres undefined)	-35.8*	0.5	-8.4	-0.7	-5.0
COc1ccc(C(=O)NC2(C(F)(F)F)C(=O)NC(C)=C2C#N)cc1 (centres undefined)	-9.1	-0.9	41.1*	0.2	-1.8
COc1ccc(C2Nc3ccccc3NC3=C2C(=O)CC(C)(C)C3)c(OC)c1OC (centres undefined)	1.2	-0.8	-5.0	0.0	-2.0
CCCCc1ccc(NC=C2C(=O)OC3(CCCCC3)OC2=O)cc1	/	2.1	6.5	2.2	-3.2
O=c1cc(O)c2sc3nc(-c4ccccc4)cc(C(F)(F)F)c3c2[nH]1	-2.4	56.2*	1.9	0.0	-7.9
Cc1cccc(C(=O)N2CCNC(=O)C2CC(=O)Nc2ccc(F)cc2)c1 (centres undefined)	3.8	2.1	2.4	-0.4	7.4
CCOC(=O)N1CCC(NC(=O)c2c(C)nn(-c3cccc(C)c3)c2-n2cccc2)CC1	2.6	3.9	-1.1	-0.5	-3.0
O=C(c1ccoc1)N1CCCC(N2CCN(c3ccc(F)cc3)CC2)C1 (centres undefined)	-6.3	0.2	-1.3	0.3	-5.0
COc1ccc(C2=NS(=O)(=O)N(C)C(C(=O)Nc3cc(C)ccc3O)=C2)cc1OC	-9.4	0.6	-1.0	-0.5	-7.7
CCc1ccccc1NS(=O)(=O)c1ccc2[nH]cc(C(=O)N(CC(C)C)CC(C)C)c(=O)c2c1	-53.9*	0.5	6.1	0.4	-0.3
CC(C)Nc1ccc(-c2nc(-c3ccccn3)no2)cc1[N+](=O)[O-]	-11.8	8.7	14.5	1.1	4.3
CCN1CCC(N(Cc2ccc(F)cc2)C(=O)Nc2cccc(C(F)(F)F)c2)CC1	-24.6	100.2*	2.6	3.1	0.0
Cc1ccc(C)c(-c2nnc(NC(=O)c3ccc4c(c3)OCCO4)o2)c1	-37.3*	8.4	-3.6	-0.2	-1.9
O=C1c2ccccc2C(=O)N1Cc1ccco1	-9.8	0.0	-4.5	-0.1	-2.9
O=C(c1ccccc1)N1CCC(c2nc3ccccc3o2)CC1	-12.2	11.0	-2.7	-0.7	0.2
SMILES	D1 antag	D1 ag	TRHR enhancer	TRHR ag	D1 potentiator
Cc1cc(C)c2c(=O)[nH]c(SCC(=O)Nc3ccc(N(C)C)cc3)nc2n1	-35.2*	0.6	-0.8	-0.3	12.6
Cc1cc(C)nc(/N=C(/NC(=O)c2ccccc2)Nc2ccccc2)n1	-4.8	-1.6	0.4	-0.6	-10.1
COc1ccc(-c2cc3ccccc3nc2N)cc1OC	-38.1*	12.3	2.2	0.3	-5.4
NC(=O)c1nsc(C(=O)N(c2ccc3c(c2)OCO3)C(C(=O)NCC2CCCO2)c2ccc(F)cc2)c1N (centres undefined)	-77.0*	-0.9	8.5	0.3	-9.2
COc1cccc(-c2noc(-c3cc(C(C)C)[nH]n3)n2)c1OC	19.2	0.0	0.7	0.1	-0.3
O=C1CC(c2ccco2)Cc2nc(NCC3CCCO3)ncc21 (centres undefined)	-32.3*	-0.1	2.3	0.3	-3.5
Cc1cccc(OCC(=O)Nc2ccc3c(c2)nc(CCN2CCN(c4ccccn4)CC2)n3C)c1	-31.2*	9.7	-5.8	-0.6	-8.1
Cc1cccc(CSc2cn(CC(=O)N3CCOCC3)c3ccccc23)c1	-33.4*!	1.6	-0.4	-0.2	0.9
COc1ccc(C(=O)N[C@H](C(=O)NCc2ccc(C)cc2)C(C)C)cc1	23.0	2.8	0.3	-1.1	-9.3
Cn1ccc2cc(S(=O)(=O)N3CCN(C(=O)Nc4cccc(F)c4)CC3)ccc21	-26.4	0.5	-6.5	-0.5	-1.2
CCC(=O)N1CCc2cc(S(=O)(=O)NCCC(=O)Nc3ccc(OC)cc3)ccc21	1.5	1.2	2.6	-0.1	-4.1
Cn1cnc([N+](=O)[O-])c1Sc1ccc(C(C)(C)C)cc1	-1.0	35.2*	-6.3	2.3	2.0
O=C(NCc1ccccc1)C(=O)Nc1nccs1	-28.2	0.9	34.4*	0.3	-1.4
Cc1cc(N/N=C/c2ccc([N+](=O)[O-])o2)nc2ccccc12	2.2	47.8*	7.1	21.4	0.9
CCOC(=O)c1cc(C#N)c(SC)nc1C	1.8	0.9	0.7	-2.3	-0.4
Cc1ccc(N2CC(NC(=O)c3cc4ccccc4o3)CC2=O)cc1C (centres undefined)	/	-2.2	4.6	0.7	-0.5
CC(C)N=C(NC#N)SCc1ccccc1	-46.5*	1.9	-2.9	-0.8	-3.8
CCOc1cccc2sc(N(CCCN(C)C)C(=O)c3ccc(C(=O)c4ccccc4)cc3)nc12	-32.9*	42.6*	-0.9	1.0	-1.9
CCOCCCNC(=O)C1CCN(c2nc3ccc(C)cc3[nH]2)CC1	-45.7*	0.2	4.2	-0.2	4.5
O=C(CSc1oc(-c2ccco2)nc1S(=O)(=O)c1ccc(Cl)cc1)Nc1ccc(F)cc1	2.2	5.2	-2.0	1.8	1.9
CC1CN(CC(=O)N2CCc3[nH]c4ccccc4c3C2)CC(C)O1 (centres undefined)	-44.2*	1.8	1.5	0.1	1.6
Cc1ccc2oc(-c3ccc(C)c(NC(=O)c4ccc(-c5ccccc5[N+](=O)[O-])o4)c3)nc2c1	-10.4	-0.8	0.9	0.2	-3.1

High-throughput results: PubChem BioAssay, National Center for Advancing Translational Sciences (NCATS)
